Measured values as given in PubChem BioAssay (EPA / NIEHS).
The source made the active and inactive calls. The calls were made as follows: active = hit-call score of the fitted dose curve at least 0.9, where 1 is the maximum; inactive = score below 0.9.

Legend:
[1] = target: Bile acid receptor (Homo sapiens) (UniProt Q96RI1); assay: ATG_IR1_CIS: Attagene CIS-FACTORIAL HepG2 Assay for human Nuclear Receptor Subfamily 1 Group H Member 4 (NR1H4), IR1 submotif (AID 2282946); conditions: IR1 reporter transcription, actives raise or lower the signal
How it was run: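 Readout: reporter transcript levels by RT-PCR with fluorescent capillary electrophoresis, from HepG2 cells transiently transfected with multiplexed cis-regulated reporters and dosed 24 h. Gain- or loss-of-signal fitted versus DMSO negative control.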

[2] = ATG_GRE_CIS: Attagene CIS-FACTORIAL HepG2 Assay for human Glucocorticoid Response Elements (GRE) (AID 2282947); conditions: HepG2 GRE cis-reporter, Attagene multiplex mRNA; actives raise or lower the signal
How it was run: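 HepG2, transient cis-reporter transfection, 24 h. Reporter mRNA: RT-PCR then CE, fluorescence. Fit both directions vs DMSO.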

[3] = ATG_ISRE_CIS: Attagene CIS-FACTORIAL HepG2 Assay for human Interferon Regulatory Factor 1 (IRF1) binding to an Interferon-Stimulated Response Element (ISRE) (AID 2282948); conditions: HepG2 ISRE cis-reporter (Attagene), mRNA transcription readout; actives raise or lower the signal
How it was run: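 Read-out: fluorescent RT-PCR products resolved by capillary electrophoresis, reporting endogenous transcription factor activity via ISRE-driven reporter mRNA in transfected HepG2 cells dosed for 24 h; gain or loss fitted relative to DMSO.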

[4] = ATG_M_32_CIS: Attagene CIS-FACTORIAL HepG2 Assay for M32 Transcription Factor (Internal Marker) (AID 2282949); conditions: HepG2 Attagene cis-factorial M32 reporter, mRNA; actives raise or lower the signal;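 also: background control marker of the multiplexed CIS panel rather than a real target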
How it was run: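 Using DMSO as baseline, bidirectional curve fits were applied to reporter mRNA signals. These came from transiently transfected HepG2 cells exposed for 24 h, with RNA analysed by RT-PCR, FAM primer extension, HpaI digestion and CE.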

[5] = ATG_M_06_CIS: Attagene CIS-FACTORIAL HepG2 Assay for M06 Transcription Factor (Internal Marker) (AID 2282950); conditions: HepG2 Attagene CIS-FACTORIAL M06 internal marker reporter; actives raise or lower the signal
How it was run: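 HepG2 liver cells, 24 h exposure. Reporter transcripts from transfected cis-element constructs quantified by RT-PCR/capillary electrophoresis fluorescence. Bidirectional curve fit against DMSO.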

[6] = target: Hypoxia-inducible factor 1-alpha (Homo sapiens) (UniProt Q16665); assay: ATG_HIF1a_CIS: Attagene CIS-FACTORIAL HepG2 Assay for human Hypoxia Inducible Factor 1 (HIF1A) (AID 2282951); conditions: HepG2 Attagene cis-factorial HIF1a reporter transcription; actives raise or lower the signal
How it was run: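 In this multiplexed cell assay, HepG2 cells bearing transfected cis reporters are dosed for 24 h and reporter mRNA is read by RT-PCR plus capillary electrophoresis; signal increases and decreases are both scored against DMSO.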

[7] = target: Hepatocyte nuclear factor 6 (Homo sapiens) (UniProt Q9UBC0); assay: ATG_HNF6_CIS: Attagene CIS-FACTORIAL HepG2 Assay for human Hepatocyte Nuclear Factor 6 (HNF6) (AID 2282952); conditions: HepG2 Attagene cis-factorial HNF6 reporter transcription; actives raise or lower the signal
How it was run: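 First, HepG2 cells were transfected with the multiplexed cis reporter library and dosed with chemical for 24 h. Next, RNA was reverse-transcribed, PCR-amplified and fluorescently labelled. Finally, HpaI-digested fragments were read by capillary electrophoresis.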

[8] = target: Heat shock factor protein 1 (Homo sapiens) (UniProt Q00613); assay: ATG_HSE_CIS: Attagene CIS-FACTORIAL HepG2 Assay for human Heat Shock Transcription Factor 1 (HSE) (AID 2282953); conditions: HepG2 HSE cis-reporter, Attagene RNA transcription; actives raise or lower the signal
How it was run: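 Endogenous transcription factor activity captured via cis-promoter reporter units transfected into HepG2; treatment lasted 24 h. Fluorescence intensity of reporter fragments analysed with bidirectional curve fitting, DMSO baseline.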

[9] = ATG_MRE_CIS: Attagene CIS-FACTORIAL HepG2 Assay for human Metal Responsive Element (MRE) (AID 2282954); conditions: HepG2 MRE cis-reporter transcription, Attagene multiplex; actives raise or lower the signal
How it was run: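 Readout: capillary electrophoresis of 6-FAM-labelled, HpaI-digested RT-PCR reporter products. System: HepG2 cells carrying transient multiplexed cis reporters, dosed 24 h. Analysis: bidirectional fit, DMSO baseline.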

[10] = target: Paired box protein Pax-6 (Homo sapiens) (UniProt P26367); assay: ATG_Pax6_CIS: Attagene CIS-FACTORIAL HepG2 Assay for human Paired Box 6 (PAX6) (AID 2282956); conditions: HepG2 CIS-FACTORIAL PAX6 reporter transcription, RNA readout; actives raise or lower the signal
How it was run: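 Readout: reporter transcript fluorescence after RT-PCR and capillary electrophoresis. Cells: HepG2, transiently transfected with cis-regulated MRTUs. Exposure 24 h. Gain or loss of signal fitted bidirectionally relative to DMSO.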

[11] = ATG_PXRE_CIS: Attagene CIS-FACTORIAL HepG2 Assay for human Pregnane X Receptor Element (PXRE) (AID 2282957); conditions: HepG2 Attagene CIS-FACTORIAL PXRE reporter, mRNA; actives raise or lower the signal
How it was run: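 After a 24 h chemical incubation, total RNA from transfected HepG2 cells was reverse-transcribed and reporter cDNA amplified, FAM-labeled, HpaI-digested and sized by capillary electrophoresis. DMSO served as baseline for bidirectional curve fitting.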

[12] = ATG_PPRE_CIS: Attagene CIS-FACTORIAL HepG2 Assay for human Peroxisome Proliferator-activated Response Element (PPRE) (AID 2282958); conditions: HepG2 PPRE cis-element reporter, Attagene transcription factor profiling; actives raise or lower the signal
How it was run: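 Multiplexed reporter transcription units under cis-regulatory promoters were transfected into HepG2 cells to capture endogenous factor activity. A 24 h incubation preceded RNA isolation and fluorescent RT-PCR fragment analysis.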

[13] = ATG_RORE_CIS: Attagene CIS-FACTORIAL HepG2 Assay for human RAR-related Orphan Receptor Element (RORE) (AID 2282959); conditions: HepG2 Attagene cis-factorial RORE reporter, mRNA; actives raise or lower the signal
How it was run: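 Fluorescence intensity of reporter-specific cDNA fragments, separated by capillary electrophoresis, gives the signal. Source: HepG2 liver cells transiently transfected with cis-element reporters and exposed 24 h; DMSO-normalized bidirectional fit.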

[14] = ATG_Sox_CIS: Attagene CIS-FACTORIAL HepG2 Assay for human SRY-box transcription factor (SOX) (AID 2282960); conditions: HepG2 Attagene cis-factorial SOX reporter, mRNA; actives raise or lower the signal
How it was run: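 After 24 h of chemical treatment, transfected HepG2 reporter cells are lysed for total RNA. Transcript levels come from RT-PCR with labelled primer extension and capillary electrophoresis, analysed bidirectionally versus DMSO.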

[15] = target: Transcription factor Sp1 (Homo sapiens) (UniProt P08047); assay: ATG_Sp1_CIS: Attagene CIS-FACTORIAL HepG2 Assay for human Specificity Protein 1 (Sp1) (AID 2282961); conditions: HepG2 Sp1 cis-reporter transcription, actives raise or lower the signal
How it was run: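 Sp1-driven reporter mRNA, read as capillary electrophoresis fluorescence after RT-PCR, in transiently transfected HepG2 cells dosed for 24 h; signal change in either direction relative to DMSO.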

[16] = ATG_SREBP_CIS: Attagene CIS-FACTORIAL HepG2 Assay for human Sterol Regulatory Element Binding (SREBP) (AID 2282962); conditions: HepG2 Attagene cis-factorial SREBP reporter, mRNA; actives raise or lower the signal
How it was run: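 Readout: fluorescent reporter-transcript peaks resolved by capillary electrophoresis after RT-PCR. Cells were human HepG2 carrying transfected cis-promoter reporter constructs, dosed for 24 h. Gain or loss of signal was fitted against DMSO controls.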

[17] = target: Signal transducer and activator of transcription 3 (Homo sapiens) (UniProt P40763); assay: ATG_STAT3_CIS: Attagene CIS-FACTORIAL HepG2 Assay for human Signal Transducer and Activator of Transcription 3 (STAT3) (AID 2282963); conditions: HepG2, Attagene cis-factorial STAT3 reporter transcription; actives raise or lower the signal
How it was run: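 Uses human liver HepG2 transiently carrying cis-regulated reporter transcription units. Following 24 h dosing, reporter mRNA induction was detected by RT-PCR and capillary electrophoresis, analysed bidirectionally versus DMSO.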

[18] = ATG_TA_CIS: Attagene CIS-FACTORIAL HepG2 Assay for human TA Basal Promoter (AID 2282964); conditions: HepG2 Attagene CIS-factorial TA basal promoter reporter; actives raise or lower the signal
How it was run: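 Fluorescence from labelled RT-PCR reporter fragments, separated by capillary electrophoresis, gives the signal. Cells: HepG2 transiently carrying multiple reporter units, 24 h chemical dosing. Gain or loss relative to DMSO.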

[19] = ATG_TCF_b_cat_CIS: Attagene CIS-FACTORIAL HepG2 Assay for human T-Cell-Factor with beta-catenin (TCF/b-cat) (AID 2282965); conditions: HepG2 TCF/beta-catenin cis-reporter transcription, actives raise or lower the signal
How it was run: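 Using capillary electrophoresis as the read-out, labelled reporter cDNA fragments from transiently transfected HepG2 were sized and quantified. Exposure lasted 24 hours; activity in either direction was referenced to DMSO.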

[20] = ATG_PBREM_CIS: Attagene CIS-FACTORIAL HepG2 Assay for human Phenobarbital-responsive Enhancer Module (PBREM) (AID 2282955); conditions: HepG2 PBREM cis-reporter, Attagene multiplexed transcription; actives raise or lower the signal
How it was run: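 After a 24 h incubation with test chemical, transfected HepG2 cells yield total RNA; reporter-specific RT-PCR products are fluorescently labelled, HpaI-digested and resolved by capillary electrophoresis against ROX size standards.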

Heat shock factor protein 1 (Homo sapiens), sequence (Q00613 whole entry, looked up, the tested form may be a part): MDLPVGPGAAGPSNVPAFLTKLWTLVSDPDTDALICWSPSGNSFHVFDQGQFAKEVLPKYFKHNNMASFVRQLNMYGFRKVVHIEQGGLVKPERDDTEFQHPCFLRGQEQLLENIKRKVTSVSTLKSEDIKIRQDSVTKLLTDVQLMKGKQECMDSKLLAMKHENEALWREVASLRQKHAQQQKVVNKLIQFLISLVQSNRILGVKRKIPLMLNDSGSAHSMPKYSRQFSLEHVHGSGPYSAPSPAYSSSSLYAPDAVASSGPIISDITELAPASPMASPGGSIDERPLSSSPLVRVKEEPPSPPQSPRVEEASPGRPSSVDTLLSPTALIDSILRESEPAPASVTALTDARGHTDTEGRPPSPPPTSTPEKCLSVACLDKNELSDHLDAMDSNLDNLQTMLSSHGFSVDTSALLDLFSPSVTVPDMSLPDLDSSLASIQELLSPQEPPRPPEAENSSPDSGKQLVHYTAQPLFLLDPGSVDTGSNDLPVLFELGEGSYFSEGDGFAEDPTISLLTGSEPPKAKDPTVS
Hypoxia-inducible factor 1-alpha (Homo sapiens), sequence (Q16665 whole entry, looked up): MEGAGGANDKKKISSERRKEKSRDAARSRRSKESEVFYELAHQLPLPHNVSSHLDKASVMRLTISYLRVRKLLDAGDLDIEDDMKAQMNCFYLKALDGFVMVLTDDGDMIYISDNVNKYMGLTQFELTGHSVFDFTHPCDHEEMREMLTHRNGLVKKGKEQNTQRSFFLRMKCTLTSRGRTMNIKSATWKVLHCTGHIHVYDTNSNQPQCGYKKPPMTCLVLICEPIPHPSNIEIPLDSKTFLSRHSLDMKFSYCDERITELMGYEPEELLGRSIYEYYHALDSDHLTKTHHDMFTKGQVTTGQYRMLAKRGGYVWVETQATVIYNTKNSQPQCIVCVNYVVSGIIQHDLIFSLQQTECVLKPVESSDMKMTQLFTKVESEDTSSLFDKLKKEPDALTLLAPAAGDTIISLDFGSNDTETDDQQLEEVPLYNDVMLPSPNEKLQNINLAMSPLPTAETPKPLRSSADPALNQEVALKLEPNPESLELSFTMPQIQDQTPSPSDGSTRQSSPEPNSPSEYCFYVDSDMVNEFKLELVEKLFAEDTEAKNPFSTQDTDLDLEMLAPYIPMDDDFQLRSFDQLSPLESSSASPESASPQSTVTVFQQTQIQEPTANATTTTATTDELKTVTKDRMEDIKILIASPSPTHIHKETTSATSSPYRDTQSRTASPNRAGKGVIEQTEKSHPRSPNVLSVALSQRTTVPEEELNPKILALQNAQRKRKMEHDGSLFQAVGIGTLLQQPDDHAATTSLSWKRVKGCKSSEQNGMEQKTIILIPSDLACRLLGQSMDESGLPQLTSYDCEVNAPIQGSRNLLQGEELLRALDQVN
Paired box protein Pax-6 (Homo sapiens), sequence (P26367 whole entry, looked up): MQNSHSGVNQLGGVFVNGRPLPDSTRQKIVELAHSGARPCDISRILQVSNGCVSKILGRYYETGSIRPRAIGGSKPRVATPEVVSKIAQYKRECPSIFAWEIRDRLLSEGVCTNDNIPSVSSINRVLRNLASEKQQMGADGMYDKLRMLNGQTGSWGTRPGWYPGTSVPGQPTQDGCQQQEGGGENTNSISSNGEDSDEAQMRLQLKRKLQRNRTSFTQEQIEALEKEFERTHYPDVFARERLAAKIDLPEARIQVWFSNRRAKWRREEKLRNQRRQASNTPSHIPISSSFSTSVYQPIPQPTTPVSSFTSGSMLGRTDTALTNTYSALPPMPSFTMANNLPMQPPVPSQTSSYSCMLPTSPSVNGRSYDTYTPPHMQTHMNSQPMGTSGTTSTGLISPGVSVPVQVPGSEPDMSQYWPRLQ
Transcription factor Sp1 (Homo sapiens), sequence (P08047 whole entry, looked up): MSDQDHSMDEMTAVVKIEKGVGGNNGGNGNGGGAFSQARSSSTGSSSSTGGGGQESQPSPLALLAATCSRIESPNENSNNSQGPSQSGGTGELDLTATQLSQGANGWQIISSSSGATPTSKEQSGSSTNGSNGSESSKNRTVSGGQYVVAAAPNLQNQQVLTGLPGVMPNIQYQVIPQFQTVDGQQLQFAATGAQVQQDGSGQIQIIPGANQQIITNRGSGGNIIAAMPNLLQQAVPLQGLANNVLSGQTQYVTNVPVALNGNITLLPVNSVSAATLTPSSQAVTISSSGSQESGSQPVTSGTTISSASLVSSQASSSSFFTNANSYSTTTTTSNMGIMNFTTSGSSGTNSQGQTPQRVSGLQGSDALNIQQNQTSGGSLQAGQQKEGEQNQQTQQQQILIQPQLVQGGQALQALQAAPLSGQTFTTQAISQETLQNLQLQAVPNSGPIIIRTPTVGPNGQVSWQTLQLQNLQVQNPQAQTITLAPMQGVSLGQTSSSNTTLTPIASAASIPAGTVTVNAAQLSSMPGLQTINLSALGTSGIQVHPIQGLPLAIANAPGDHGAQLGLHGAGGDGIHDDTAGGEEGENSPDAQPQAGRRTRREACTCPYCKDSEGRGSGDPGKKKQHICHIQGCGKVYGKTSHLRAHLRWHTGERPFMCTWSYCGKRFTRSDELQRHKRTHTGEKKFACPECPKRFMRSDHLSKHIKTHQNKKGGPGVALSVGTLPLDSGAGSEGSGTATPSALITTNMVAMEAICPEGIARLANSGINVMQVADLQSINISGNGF
Signal transducer and activator of transcription 3 (Homo sapiens), sequence (P40763 whole entry, looked up): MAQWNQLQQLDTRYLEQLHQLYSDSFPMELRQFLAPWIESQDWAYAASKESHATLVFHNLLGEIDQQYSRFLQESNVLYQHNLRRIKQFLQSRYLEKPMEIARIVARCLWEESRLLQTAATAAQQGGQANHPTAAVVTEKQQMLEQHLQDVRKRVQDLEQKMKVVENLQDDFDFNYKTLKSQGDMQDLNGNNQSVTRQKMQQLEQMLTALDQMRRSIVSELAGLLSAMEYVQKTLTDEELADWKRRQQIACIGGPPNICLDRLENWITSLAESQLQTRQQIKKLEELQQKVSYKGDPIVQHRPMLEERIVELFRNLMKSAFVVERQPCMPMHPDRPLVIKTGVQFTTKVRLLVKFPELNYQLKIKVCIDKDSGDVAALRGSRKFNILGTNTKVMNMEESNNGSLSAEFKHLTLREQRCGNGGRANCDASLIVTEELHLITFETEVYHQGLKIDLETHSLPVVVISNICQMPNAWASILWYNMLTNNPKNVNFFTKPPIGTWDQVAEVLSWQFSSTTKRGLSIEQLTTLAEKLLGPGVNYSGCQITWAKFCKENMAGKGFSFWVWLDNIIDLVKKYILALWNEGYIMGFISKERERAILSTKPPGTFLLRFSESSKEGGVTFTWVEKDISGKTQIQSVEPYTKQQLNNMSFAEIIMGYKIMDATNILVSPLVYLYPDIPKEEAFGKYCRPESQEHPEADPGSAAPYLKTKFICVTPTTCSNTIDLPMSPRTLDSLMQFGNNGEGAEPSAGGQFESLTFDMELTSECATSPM
Hepatocyte nuclear factor 6 (Homo sapiens), sequence (Q9UBC0 whole entry, looked up, the tested form may be a part): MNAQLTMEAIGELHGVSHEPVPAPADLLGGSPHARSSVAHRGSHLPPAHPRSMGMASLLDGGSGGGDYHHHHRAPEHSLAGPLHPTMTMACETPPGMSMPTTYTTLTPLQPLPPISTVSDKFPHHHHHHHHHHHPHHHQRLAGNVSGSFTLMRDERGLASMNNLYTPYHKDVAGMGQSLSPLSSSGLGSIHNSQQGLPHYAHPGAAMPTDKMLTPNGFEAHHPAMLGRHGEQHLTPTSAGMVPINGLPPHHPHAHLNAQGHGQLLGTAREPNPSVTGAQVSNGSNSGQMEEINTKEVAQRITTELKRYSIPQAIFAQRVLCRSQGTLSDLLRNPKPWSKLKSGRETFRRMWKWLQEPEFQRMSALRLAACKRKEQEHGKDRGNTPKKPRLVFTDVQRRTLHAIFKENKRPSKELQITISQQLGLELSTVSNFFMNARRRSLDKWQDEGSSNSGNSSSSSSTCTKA
Bile acid receptor (Homo sapiens), sequence (Q96RI1 whole entry, looked up): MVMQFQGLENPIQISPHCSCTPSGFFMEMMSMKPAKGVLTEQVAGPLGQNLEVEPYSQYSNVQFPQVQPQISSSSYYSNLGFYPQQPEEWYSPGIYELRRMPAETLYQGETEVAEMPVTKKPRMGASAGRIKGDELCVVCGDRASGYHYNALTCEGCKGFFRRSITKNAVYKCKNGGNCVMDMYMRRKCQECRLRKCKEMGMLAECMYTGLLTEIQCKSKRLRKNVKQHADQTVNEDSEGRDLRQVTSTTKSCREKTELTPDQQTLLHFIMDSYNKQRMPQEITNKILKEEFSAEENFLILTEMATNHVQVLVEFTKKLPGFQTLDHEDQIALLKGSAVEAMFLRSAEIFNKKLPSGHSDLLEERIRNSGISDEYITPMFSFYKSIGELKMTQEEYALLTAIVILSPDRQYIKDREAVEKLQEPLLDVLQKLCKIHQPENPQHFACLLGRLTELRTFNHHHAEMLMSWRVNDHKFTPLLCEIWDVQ

In the case of `CCCC(=O)OCCC(C)C`, the outcome [1] is reported as “inactive”, the outcome [2] is reported as “inactive” and the outcome [3] is reported as “inactive”. For the same compound, the outcome [4] was “inactive”, the outcome [5] was “inactive” and the outcome [6] was “inactive”. The outcome [7] was “inactive”, the outcome [8] was “inactive” and the outcome [9] was “inactive”. For the same compound, the outcome [10] was “inactive”, the outcome [11] was “inactive” and the outcome [12] was “inactive”. The outcome [13] was “inactive”, the outcome [14] was “inactive” and the outcome [15] was “inactive”. The outcome [16] was “inactive”, the outcome [17] was “inactive” and the outcome [18] was “inactive”. For the same compound, the outcome [19] was “inactive”.
In the case of `COc1cccc([C@H](O)C2CCN(CCc3ccc(F)cc3)CC2)c1OC`, the outcome [1] is reported as “inactive”, the outcome [2] is reported as “inactive” and the outcome [3] is reported as “inactive”. The outcome [4] was “inactive”, the outcome [5] was “inactive” and the AC50 [6] was 27.4 µM (active). The outcome [7] was “inactive”, the outcome [8] was “inactive” and the outcome [9] was “inactive”. The outcome [10] was “inactive”, the AC50 [11] was 25.8 µM (active) and the outcome [12] was “inactive”. The outcome [13] was “inactive”, the outcome [14] was “inactive” and the outcome [15] was “inactive”. For the same compound, the outcome [16] was “inactive”, the outcome [17] was “inactive” and the outcome [18] was “inactive”. For the same compound, the AC50 [19] was 100 µM (active).
For `NCc1cccc(C2CCN(C(=O)c3ccc(C#Cc4ccccc4F)o3)CC2)c1`, the outcome [1] was “inactive”, the outcome [2] was “inactive” and the AC50 [3] was 19.4 µM (active). For the same compound, the outcome [4] was “inactive”, the outcome [5] was “inactive” and the outcome [6] was “inactive”. For the same compound, the outcome [7] was “inactive”, the AC50 [8] was 17.2 µM (active) and the AC50 [9] was 9.13 µM (active). The AC50 [20] was 18 µM (active), the AC50 [10] was 16.4 µM (active) and the outcome [11] was “inactive”. For the same compound, the AC50 [12] was 2.77 µM (active), the AC50 [13] was 6.79 µM (active) and the outcome [14] was “inactive”. For the same compound, the AC50 [16] was 8 µM (active), the outcome [17] was “inactive” and the AC50 [18] was 16.1 µM (active). For the same compound, the AC50 [19] was 17 µM (active).
With `CCCOC(=O)c1cc(O)c(O)c(O)c1` the outcome [1] was “inactive”, the outcome [2] was “inactive” and the outcome [3] was “inactive”. For the same compound, the outcome [4] was “inactive”, the outcome [5] was “inactive” and the AC50 [6] was 65.1 µM (active). The outcome [7] was “inactive”, the outcome [8] was “inactive” and the outcome [9] was “inactive”. For the same compound, the outcome [20] was “inactive”, the outcome [10] was “inactive” and the outcome [11] was “inactive”. For the same compound, the AC50 [12] was 21 µM (active), the outcome [13] was “inactive” and the outcome [14] was “inactive”. The outcome [16] was “inactive”, the outcome [17] was “inactive” and the outcome [18] was “inactive”. For the same compound, the outcome [19] was “inactive”.
In the case of `O=C(O)c1ccccc1C(=O)OCc1ccccc1`, the outcome [1] is reported as “inactive”, the outcome [2] is reported as “inactive” and the outcome [3] is reported as “inactive”. The outcome [4] was “inactive”, the outcome [5] was “inactive” and the outcome [6] was “inactive”. For the same compound, the outcome [7] was “inactive”, the outcome [8] was “inactive” and the outcome [9] was “inactive”. The outcome [20] was “inactive”, the outcome [10] was “inactive” and the outcome [11] was “inactive”. For the same compound, the outcome [12] was “inactive”, the outcome [13] was “inactive” and the outcome [14] was “inactive”. For the same compound, the outcome [16] was “inactive”, the outcome [17] was “inactive” and the outcome [18] was “inactive”. For the same compound, the outcome [19] was “inactive”.
For `O=C(O)Cn1c(=O)n(Cc2ccc(Br)cc2F)c(=O)c2ccc(Cl)cc21`, the outcome [1] was “inactive”, the outcome [2] was “inactive” and the outcome [3] was “inactive”. The outcome [4] was “inactive”, the outcome [5] was “inactive” and the outcome [6] was “inactive”. The outcome [7] was “inactive”, the outcome [8] was “inactive” and the outcome [9] was “inactive”. The outcome [20] was “inactive”, the outcome [10] was “inactive” and the AC50 [11] was 8.54 µM (active). The outcome [13] was “inactive”, the outcome [14] was “inactive” and the outcome [15] was “inactive”. For the same compound, the outcome [16] was “inactive”, the outcome [17] was “inactive” and the outcome [18] was “inactive”. For the same compound, the outcome [19] was “inactive”.
